Laboratory results as given in PubChem BioAssay.

Test: probe aNOTCH3 binding on compound microarray – biochemical, small-molecule microarray, 635/667 nm fluorescence, primary screen (AID 1120);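 further: probe is a biotin-tagged antibody raised against NOTCH3 rather than NOTCH3 protein; score merges spot fluorescence near 667 nm with spot signal to noise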
Details: higher = more signal
`COc1ccc(C(=O)Nc2ccc(CN3C(=O)[C@@]4(O[C@@H](CC(=O)N5CCC[C@H]5CO)[C@H]([Si](C)(C)c5ccc(OC)cc5)[C@H]4C)c4ccccc43)cc2)cc1` gave a composite z-score of -0.0219.
For `CN1C(=O)C2C=CC(C(O)C3=C[C@H]4C[C@@H](C3)C4(C)C)N(Nc3ccccc3)C2C1=O` (stereo partly specified), the composite z-score was 0.169.
`CS(=O)(=O)CCOC(=O)C1=CC(CCCO)=CC(c2ccc(CN3CCCC3)cc2)N(Cc2cc3c(cc2Br)OCO3)C=C1C(=O)OCCS(C)(=O)=O` (stereo unspecified) gave a composite z-score of 0.165.
`COC(=O)[C@@]1(Cc2ccc(OC)cc2)[C@H]2c3cc(C(=O)N4CCCC4)n(Cc4ccccc4)c3C[C@H]2CN1C(=O)c1ccccc1` showed a composite z-score of 1.75.
Compound `C[N+](C)(C)CCCCNC(=O)[C@H]1C[C@H]2C(=O)N[C@@H](Cc3ccccc3)C(=O)N2[C@H]1c1ccc(O)cc1` has a composite z-score of -0.0343.
`C[C@]1(C(=O)NC2CC2)c2ccccc2C(=O)N(Cc2cc(C(F)(F)F)cc(C(F)(F)F)c2)[C@H]1c1ccc(CO)cc1` gave a composite z-score of 0.208.
`CCCC#C[Si](O[C@H](CC)c1cn([C@H](CO)Cc2ccccc2)nn1)(C(C)C)C(C)C` showed a composite z-score of -0.108.
In the case of `CC(=O)N1Cc2ccccc2C[C@@]2(COC(c3ccc(OCCCO)cc3)=N2)C1=O`, the composite z-score is reported as 0.286.
For `CC(C)(C)OC(=O)CC[C@@]1(C(=O)NCCN2CCOCC2)N=C(c2ccc(OCCCO)cc2)O[C@@H]1c1ccccc1N=[N+]=[N-]`, the composite z-score was 0.375.
With `CN1C(=O)C2C=CC(C(O)c3ccccc3)N(Nc3ccccc3)C2C1=O` (stereo unspecified) the composite z-score was -0.128.
In the case of `CC(=O)n1cc(C(O)C2C=CC3C(=O)N(C)C(=O)C3N2Nc2ccccc2)c2ccccc21` (stereo unspecified), the composite z-score is reported as 0.235.
